Assay outcomes deposited in PubChem BioAssay by several laboratories.
Insulin prom up – MIN6 insulin promoter up-regulation; MIN6 insulin promoter-GFP reporter, high-content imaging; hits give high values; z-score at 5 µM; 0.3% of 190,000 active; AID 1625;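 active = z-score above 3 at 5 µM with at least 500 cells counted in the well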
INS promoter inh – TRM-6 insulin promoter activity inhibition; TRM-6 cells (human fetal islet line), insulin promoter-eGFP reporter, imaging; reporter expression induced with tamoxifen; inhibition, % at 2 µM; 0.9% of 130,000 active;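 active = inhibition above the mean plus 3 SD, with well images judged a real hit on visual review, cut at about 60% in these data, passing the limit was not always enough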
bCat KO growth – beta-catenin-lacking colon tumor cell growth suppression; HCT116 beta-catenin knockout viability, CellTiter-Glo, 60 h; hits give low values; viability, % at 10 µM; 1.5% of 140,000 active;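 active = viability at or under a set limit, the compound median less 4 SD, cut at about 6% in these data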
Autophagy HCS – alters autophagy in cells; MEF GFP-LC3 puncta imaging; test concentration mostly 10 µM; 0.98% of 190,000 active; calls only at 10 µM (by protocol); AID 463193;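 active = percentage of spot-positive cells more than 3 SD above its plate mean, without a fluorescence outlier flag or 80% toxicity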
HCT116 PTEN-null – growth suppressors of cells with PTEN tumor suppressor deletion; AID 827; HCT116 PTEN-null viability, CellTiter-Glo, 60 h; hits give low values; viability, % at 10 µM; 1.2% of 140,000 active;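 active = viability at or below a set limit, 4 SD under the median of all tested compounds, cut at about 3.7% in these data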;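 note: PTEN knockout HCT116 line with beta catenin targeted HCT116 as companion control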
Lmaj promast – reduces viability of Leishmania major promastigotes; 9% of 200,000 active; inhibition, % at 10 µM; resazurin fluorescence viability; AID 1063; in the data active = inhibition above about 50%;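 note: promastigotes grown with compound for 44 hours at 28 °C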
Each line names hits and unclear results; the compound was inactive in the other large screens. Shown are actives, neighbours in structure and some others; about 9.6% of the full set was active somewhere.

CCc1cccc(CC)c1NC(=S)N1CCn2cccc2C1c1cccnc1 (stereo unspecified)	Lmaj promast 83 (no result: INS promoter inh)
CC(=O)N1C2CCCCC2S[C@H]2CCCCC21 (stereo partly specified)	none
O=C(NCCc1csc(-c2ccccc2)n1)c1c(F)cccc1F	none (no result: bCat KO growth, HCT116 PTEN-null)
CC(=O)NNc1ccc(C(F)(F)F)cc1[N+](=O)[O-]	none
COc1ccc(Cc2nnc(N/N=C/c3ccc(O)cc3)[nH]c2=O)cc1OC	bCat KO growth 5.5, Lmaj promast 97.6 (no result: INS promoter inh)
CCOC(=O)C(NC(=O)c1ccccc1)=C1C=C(C)OC(C)=C1	none
Cc1ccc2[nH]c3c(N4CCN(Cc5ccccc5)CC4)ncnc3c2c1	Lmaj promast 56.9 (no result: Insulin prom up, INS promoter inh)
Cc1ccc2nc(SC(C)C(=O)Nc3cccc([N+](=O)[O-])c3)[nH]c2c1 (stereo unspecified)	Lmaj promast 56
CCCn1c(=N)c(C(=O)NCC2CCCO2)cc2c(=O)n3cccc(C)c3nc21 (stereo unspecified)	none (no result: INS promoter inh)
Cc1cccc(C(C)C)c1NC(=O)c1ccc(COc2ccc3c(C)cc(=O)oc3c2)cc1	none
COc1ccc(Cc2[nH]n3c(=O)cc(C)nc3c2-c2ccccc2)cc1	none (no result: bCat KO growth, HCT116 PTEN-null)
C/C(CC(=O)Nc1cccnc1)=N\NC(=O)C(=O)NC(C)C	none (no result: INS promoter inh, bCat KO growth, Autophagy HCS, HCT116 PTEN-null, Lmaj promast)
CCC(=O)Nc1ccc(C(=O)CSc2nc3ccccc3[nH]2)cc1	INS promoter inh 60.0 (no result: Insulin prom up)
Cc1noc(C)c1S(=O)(=O)N1CCC(C(=O)N(C)Cc2ccccc2)CC1	none
CC(C)(C)c1ccc(OCCN2CCCC2)cc1	Lmaj promast 97
COc1ccc(C(NC(C)=O)c2ccc3cccnc3c2O)c(OC)c1 (stereo unspecified)	bCat KO growth 3.7, HCT116 PTEN-null 2.5 (no result: INS promoter inh, Autophagy HCS, Lmaj promast)
Cc1cc(C)cc(Nc2nc3c(S(=O)(=O)c4ccccc4)nnn3c3ccccc23)c1	none
COc1ccc(C2=NN(C(C#N)c3ccc(OC)cc3)C(c3ccccc3)C2)cc1 (stereo unspecified)	Lmaj promast 69
COc1ccc(C(=O)NCC(c2cccnc2)N2CCN(c3ccccc3)CC2)cc1OC (stereo unspecified)	Lmaj promast 81
O=[N+]([O-])c1ccc(O)c(/C=N/NC(=S)Nc2ccc(Cl)cc2Cl)c1	none (no result: INS promoter inh, bCat KO growth, Autophagy HCS, HCT116 PTEN-null, Lmaj promast)
Nc1nc(Cl)cc(N2CCC(c3cc(-c4ccc(Cl)cc4Cl)n[nH]3)CC2)n1	bCat KO growth 3.2 (no result: Insulin prom up)
CCOc1ccc(CCNC(=O)Cn2cccc2C(=O)c2ccccc2C)cc1OCC	Lmaj promast 60.7
C=CCC1(NC(C)c2ccccc2)CCCCC1 (stereo unspecified)	Lmaj promast 56.6
CC(C)NC(=S)N/N=C/c1sc(N2CCCCC2)nc1-c1cccs1	none
Clc1ccc(CNc2ccc(CNc3ncn[nH]3)cc2)cc1	none
CCOc1ccccc1NC(=O)CCN(c1ccc(C)cc1)S(=O)(=O)c1ccccc1	Lmaj promast 81
Cc1ccc(C=Nc2ccccc2C(N)=O)cc1	Autophagy HCS active
CN(C)c1ccc(-c2nc3ccccc3n2C)cc1	none
FC(F)Sc1ccc(NC(=S)NC(c2ccccc2)c2ccccc2)cc1	Lmaj promast 56 (no result: bCat KO growth, HCT116 PTEN-null)
NS(=O)(=O)c1ccc(N=Nc2c(-c3ccccc3)[nH]n(-c3nc(-c4ccccc4)cs3)c2=O)cc1	Lmaj promast 73 (no result: INS promoter inh)
CN1CCN(S(=O)(=O)c2ccc(NC(=O)Nc3cccc(Cl)c3)cc2)CC1	Lmaj promast 98.1
Cc1cc(C(=O)NCC(=O)O)c(C)o1	none (no result: Insulin prom up)
Cc1cc(-n2cccn2)ccc1CN1CCN(CC(C)C)C(CCO)C1 (stereo unspecified)	none (no result: INS promoter inh, bCat KO growth, Autophagy HCS, HCT116 PTEN-null, Lmaj promast)
CCOC(=O)N1CCC(N2CCN(S(=O)(=O)c3ccc(Cl)cc3)CC2)CC1	Lmaj promast 95
COc1ccc(C)cc1N(C(=O)COc1cccc(F)c1)c1nc2ccccc2s1	none (no result: INS promoter inh)
O=C1C=C(NCc2ccccc2)c2ccccc2C1=O	Lmaj promast 97 (no result: INS promoter inh, bCat KO growth, HCT116 PTEN-null)
COC(=O)Cn1c(=NC(=O)c2ccc([N+](=O)[O-])s2)sc2cc(Br)ccc21	Lmaj promast 100
Cc1cccc(Cn2c(=O)n(-c3ccc(CC(=O)NCc4ccco4)cc3)c(=O)c3sccc32)c1	Lmaj promast 63.4 (no result: INS promoter inh)
O=C(COc1ccccc1[N+](=O)[O-])N/N=C/c1ccc(OC(=O)c2ccco2)cc1	none
